The panel holds about 83,000 compounds, 20% with a hit somewhere; the sample as a whole holds those more often.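 For each line, cells grew in 96-well plates with the test compound present at a single concentration for 48 hours.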 Activity calls are given as the source filed them. The calls were made as follows: active = growth percent below 10; inactive = the rest.
Tests used:
Experiment in all cases: NCI-60 one-dose screen, 48 h (100 = growth as untreated, 0 = no growth, -100 = all killed)
Conditions in all cases: 10 µM unless noted
DU-145 prostate = tested on: DU-145 prostate
K-562 leukemia = tested on: K-562 leukemia
MALME-3M melanoma = tested on: MALME-3M melanoma
MDA-MB-231 breast = tested on: MDA-MB-231 breast
RXF 393 renal = tested on: RXF 393 renal
SF-268 CNS = tested on: SF-268 CNS
SF-295 CNS = tested on: SF-295 CNS
SF-539 CNS = tested on: SF-539 CNS
UACC-257 melanoma = tested on: UACC-257 melanoma
M14 melanoma = tested on: M14 melanoma

Measured: growth

c1ccc2cc(-c3n(Cc4ccc5ccccc5n4)c4ccccc4[n+]3Cc3ccc4ccccc4n3)ccc2c1
inactive: DU-145 prostate 13.3%
active: K-562 leukemia -6.05% | MALME-3M melanoma -32.9% | MDA-MB-231 breast -21% | RXF 393 renal -18.8% | SF-268 CNS -3.09% | SF-295 CNS -13.7% | SF-539 CNS 0.28% | UACC-257 melanoma -14.2% | M14 melanoma -8.82%

CC(=O)OC[C@]1(C)C=C2C(=O)[C@](C)(O)C3(CC3)C(C)=C2[C@H]1OC(C)=O
inactive: DU-145 prostate 16.7% | K-562 leukemia 93.1% | MALME-3M melanoma 111% | MDA-MB-231 breast 93.2% | SF-268 CNS 69.4% | SF-295 CNS 83% | SF-539 CNS 95.2% | UACC-257 melanoma 106% | M14 melanoma 88.2%
active: RXF 393 renal 3.69%

Clc1ccccc1Nc1ccc2nnc(-c3ccncc3)n2n1
inactive: DU-145 prostate 114% | K-562 leukemia 47.6% | MALME-3M melanoma 112% | MDA-MB-231 breast 108% | RXF 393 renal 96.2% | SF-268 CNS 101% | SF-295 CNS 93.9% | SF-539 CNS 92.7% | UACC-257 melanoma 114% | M14 melanoma 112%

O=C(NCc1ccc(F)cc1)C1CN(c2ccc(Cl)cc2)N(c2ccc(Cl)cc2)C1=O (configuration not stated)
inactive: DU-145 prostate 85.3% | K-562 leukemia 23.3% | MALME-3M melanoma 60% | MDA-MB-231 breast 84.3% | RXF 393 renal 65.5% | SF-268 CNS 65% | SF-295 CNS 42.5% | SF-539 CNS 87.6% | UACC-257 melanoma 76.3%

Clc1ccc2c(c1)C[C@H]1C[C@@H](c3cccs3)N2O1
inactive: DU-145 prostate 106% | K-562 leukemia 106% | MALME-3M melanoma 95.9% | MDA-MB-231 breast 113% | RXF 393 renal 131% | SF-268 CNS 102% | SF-295 CNS 94.4% | SF-539 CNS 92.3% | UACC-257 melanoma 105% | M14 melanoma 118%

CCN1CCN(c2nc3ccccc3c3c(=O)c4cc(F)ccc4sc23)CC1
inactive: DU-145 prostate 66.4% | K-562 leukemia 10.2% | MALME-3M melanoma 90.9% | MDA-MB-231 breast 51.8% | RXF 393 renal 47.3% | SF-268 CNS 53.7% | SF-295 CNS 93.2% | SF-539 CNS 86% | UACC-257 melanoma 78.7%

O=C1C(N2CCOCC2)=Cc2cccc3cccc1c23
inactive: DU-145 prostate 104% | K-562 leukemia 30.8% | MALME-3M melanoma 113% | MDA-MB-231 breast 106% | RXF 393 renal 99.3% | SF-268 CNS 93.8% | SF-295 CNS 112% | SF-539 CNS 97.5% | UACC-257 melanoma 101% | M14 melanoma 104%

COc1ccc(OC)c2ncccc12
inactive: DU-145 prostate 112% | K-562 leukemia 96% | MALME-3M melanoma 89.7% | MDA-MB-231 breast 109% | RXF 393 renal 107% | SF-268 CNS 102% | SF-295 CNS 95% | SF-539 CNS 102% | UACC-257 melanoma 110% | M14 melanoma 93.5%

O=C1N/C(=C\c2ccccc2)c2ncccc21
inactive: DU-145 prostate 106% | K-562 leukemia 90.7% | MALME-3M melanoma 95.2% | MDA-MB-231 breast 94.3% | RXF 393 renal 127% | SF-268 CNS 98.6% | SF-295 CNS 107% | SF-539 CNS 101% | UACC-257 melanoma 100% | M14 melanoma 98.5%

COc1ccc(S(=O)(=O)c2ccc(C(N)=O)cc2)cc1NC(=O)c1[nH]c(C)c2c1CCCCC2=O
inactive: DU-145 prostate 82.9% | K-562 leukemia 46.5% | MALME-3M melanoma 70.2% | MDA-MB-231 breast 28.9% | RXF 393 renal 68.6% | SF-268 CNS 74.2% | SF-295 CNS 49.9% | SF-539 CNS 48.7% | UACC-257 melanoma 63.2%

Nc1cc2[nH]c(=O)c3ccccc3c2cc1Br
inactive: DU-145 prostate 77% | K-562 leukemia 95% | MALME-3M melanoma 102% | MDA-MB-231 breast 53.2% | RXF 393 renal 85.4% | SF-268 CNS 86.3% | SF-295 CNS 95.6% | SF-539 CNS 74.6% | UACC-257 melanoma 109% | M14 melanoma 83.3%

Fc1ccccc1Nc1ccc2nnc(-c3ccncc3)n2n1
inactive: DU-145 prostate 110% | K-562 leukemia 93.4% | MALME-3M melanoma 103% | MDA-MB-231 breast 101% | RXF 393 renal 113% | SF-268 CNS 101% | SF-295 CNS 112% | SF-539 CNS 106% | UACC-257 melanoma 105% | M14 melanoma 104%

O=C1NC(=S)S/C1=C\c1cccc([N+](=O)[O-])c1
inactive: DU-145 prostate 111% | K-562 leukemia 68.5% | MALME-3M melanoma 153% | MDA-MB-231 breast 93.8% | RXF 393 renal 153% | SF-268 CNS 89.9% | SF-295 CNS 91.3% | SF-539 CNS 88.6% | UACC-257 melanoma 88.8% | M14 melanoma 97.4%

CN1CCC(OC2c3ccccc3CCc3ccccc32)CC1
inactive: DU-145 prostate 107% | K-562 leukemia 96.8% | MALME-3M melanoma 102% | MDA-MB-231 breast 74.8% | RXF 393 renal 89.2% | SF-268 CNS 89.5% | SF-295 CNS 88.6% | SF-539 CNS 102% | UACC-257 melanoma 92.6% | M14 melanoma 103%

CC(C)NCC(O)COc1ccc(CCOCC2CC2)cc1 (configuration not stated)
inactive: DU-145 prostate 111% | K-562 leukemia 97.6% | MALME-3M melanoma 103% | MDA-MB-231 breast 99.6% | RXF 393 renal 97.1% | SF-268 CNS 108% | SF-295 CNS 108% | SF-539 CNS 107% | UACC-257 melanoma 108% | M14 melanoma 96.6%

COc1cccc(C2C3=C(COC3=O)N(CCO)c3cc4c(cc32)OCO4)c1 (configuration not stated)
active: DU-145 prostate 0.613% | RXF 393 renal -14.5% | SF-295 CNS -13.8% | SF-539 CNS -19.1% | M14 melanoma -24.2%
inactive: K-562 leukemia 21% | MALME-3M melanoma 82.4% | MDA-MB-231 breast 34.6% | SF-268 CNS 38.3% | UACC-257 melanoma 35.5%

CN1CCN(c2ccc3nc(-c4ccc5nc(-c6ccc(C(F)(F)F)cc6)[nH]c5c4)[nH]c3c2)CC1
inactive: DU-145 prostate 59.2% | MALME-3M melanoma 18% | MDA-MB-231 breast 82% | SF-268 CNS 70.8% | SF-295 CNS 50.9% | SF-539 CNS 47.2% | UACC-257 melanoma 87.2% | M14 melanoma 43.8%
active: K-562 leukemia -34.2% | RXF 393 renal -14.3%

Cc1nn(-c2ccccc2)c2nc3nc4c(c(N)c3c(-c3ccc(Cl)cc3)c12)CCCC4
inactive: DU-145 prostate 109% | K-562 leukemia 53.4% | MALME-3M melanoma 108% | MDA-MB-231 breast 91.5% | RXF 393 renal 90.9% | SF-268 CNS 105% | SF-295 CNS 96% | SF-539 CNS 96.9% | UACC-257 melanoma 91.9% | M14 melanoma 106%

Nc1nc(-c2ccnc(Cl)c2)nn1-c1nc2ccccc2s1
inactive: DU-145 prostate 115% | K-562 leukemia 112% | MALME-3M melanoma 97.3% | MDA-MB-231 breast 89.5% | RXF 393 renal 108% | SF-268 CNS 100% | SF-295 CNS 101% | SF-539 CNS 98.5% | UACC-257 melanoma 113% | M14 melanoma 101%

Cl.Fc1c[c-]c(-c2ccccn2)c(F)c1.[Pt].c1ccc([PH+](CC[PH+](c2ccccc2)c2ccccc2)c2ccccc2)cc1
active: DU-145 prostate -99.6% | K-562 leukemia -11.4% | MALME-3M melanoma -87.2% | MDA-MB-231 breast -74.2% | RXF 393 renal -84.4% | SF-268 CNS -57.7% | SF-295 CNS -88% | SF-539 CNS -94.6% | UACC-257 melanoma -59.1% | M14 melanoma -84.7%

CCOC(=O)c1c(Cl)c2c(n1Cc1ccc(OC)cc1)-c1oncc1CCC2
inactive: DU-145 prostate 118% | K-562 leukemia 92.1% | MALME-3M melanoma 119% | MDA-MB-231 breast 77.2% | RXF 393 renal 80.5% | SF-268 CNS 95.9% | SF-295 CNS 99% | SF-539 CNS 93.3% | UACC-257 melanoma 96.1% | M14 melanoma 108%

COc1ccc(-c2cc(=O)oc3c4c(ccc23)OCN(Cc2ccc(F)cc2)C4)cc1
inactive: DU-145 prostate 73.4% | K-562 leukemia 24.3% | MALME-3M melanoma 77.1% | MDA-MB-231 breast 58.9% | RXF 393 renal 57% | SF-268 CNS 82% | SF-295 CNS 27.3% | SF-539 CNS 74.7% | UACC-257 melanoma 39.6% | M14 melanoma 54.6%

COc1cc(/C=C/C(=O)CC(=O)/C=C/c2cc(Br)c(OC)c(OC)c2)cc(Br)c1OC
inactive: DU-145 prostate 108% | K-562 leukemia 73.3% | MALME-3M melanoma 96.6% | MDA-MB-231 breast 101% | RXF 393 renal 114% | SF-268 CNS 104% | SF-295 CNS 102% | SF-539 CNS 102% | UACC-257 melanoma 93.1% | M14 melanoma 96.9%

Nc1nc(N)c(C=Nc2ccc(Br)cc2)c(Nc2ccc(Br)cc2)n1
inactive: DU-145 prostate 107% | K-562 leukemia 92.2% | MALME-3M melanoma 119% | MDA-MB-231 breast 86.1% | RXF 393 renal 78.9% | SF-268 CNS 81% | SF-295 CNS 83.5% | SF-539 CNS 101% | UACC-257 melanoma 83.1% | M14 melanoma 97.2%

c1ccc(-c2n(Cc3ccc4ccccc4n3)c3ccccc3[n+]2Cc2ccc3ccccc3n2)cc1
active: K-562 leukemia 2.99% | MALME-3M melanoma -24.6% | MDA-MB-231 breast -13.1% | RXF 393 renal -4.06% | SF-268 CNS 5.9% | SF-295 CNS -9.19% | SF-539 CNS 7.88% | UACC-257 melanoma -2.75% | M14 melanoma -14.9%
inactive: DU-145 prostate 17.5%

CC(C)(C)CC(C)(C)N(CSc1ccc(Cl)cc1)CSc1ccc(Cl)cc1
inactive: DU-145 prostate 73.8% | K-562 leukemia 34.8% | MALME-3M melanoma 82.1% | RXF 393 renal 66.2% | SF-268 CNS 31.5% | SF-295 CNS 27.2% | UACC-257 melanoma 63% | M14 melanoma 48.3%
active: MDA-MB-231 breast 0.954% | SF-539 CNS 6.24%

COc1cc2cc(Oc3ccc(NC(=O)Nc4ccc(Cl)c(C(F)(F)F)c4)cc3)c(C)nc2cc1OCCN1CCCCC1
inactive: RXF 393 renal 44.2% | SF-295 CNS 57.5%
active: DU-145 prostate -85.2% | K-562 leukemia -48.1% | MALME-3M melanoma -78.4% | MDA-MB-231 breast -87.2% | SF-268 CNS 3.42% | SF-539 CNS -89.8% | UACC-257 melanoma -49.4% | M14 melanoma -67.4%

CC(=O)N(CC(O)CO)c1c(I)c(C(=O)NCCO)c(I)c(C(=O)NCC(O)CO)c1I (configuration not stated)
inactive: DU-145 prostate 110% | K-562 leukemia 97% | MALME-3M melanoma 92.4% | MDA-MB-231 breast 90.5% | RXF 393 renal 103% | SF-268 CNS 105% | SF-295 CNS 118% | SF-539 CNS 100% | UACC-257 melanoma 103% | M14 melanoma 92.6%
